Here are results for 29 molecules from PubChem BioAssay (Tox21).

The nature of assay [1]: qHTS assay to identify small molecule agonists of the vitamin D receptor (VDR) signaling pathway - cell viability counter screen (AID 743224). Also: nearly all actives have a fitted effect of over 50% in size. Also: potency is read from the fitted curve at half-maximal effect. In a few lines:
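Viability is measured in the same wells as the VDR-bla reporter assay: after 16 h compound treatment and 2 h substrate loading, CellTiter-Glo is added and luminescence read 30 min later.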

Assay [2] in a line: qHTS assay to identify small molecule antagonists of the vitamin D receptor (VDR) signaling pathway - cell viability counter screen (AID 743225). Also: nearly all actives have a fitted effect of over 50% in size. Also: potency is read from the fitted curve at half-maximal effect. In a few lines:
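Same-well multiplex: following 16 h treatment of HEK 293T cells carrying a UAS-driven beta-lactamase reporter with compound and agonist (3 nM final), and a 2 h FRET substrate step, CellTiter-Glo was added and luminescence read after 30 min.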
(In general: qHTS replaces the single test concentration by a dilution series.)

Assay [3] is described as follows: qHTS assay to identify small molecule agonists of the endoplasmic reticulum stress response signaling pathway (AID 1159516; active = well fitted activation curve with a large enough effect in the signal ratio in the repeat runs, not every such curve was filed as active; the % refers to the signal ratio; also: potency is read from the fitted curve at half-maximal effect). In a few lines: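 Tox21 10K library screened in quantitative HTS format on ESRE-bla HeLa cells, a beta-lactamase reporter under ER stress response element control; 5 hr treatment, FRET read.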
A short description of assay [4]: qHTS assay to identify small molecule agonists of the endoplasmic reticulum stress response signaling pathway - cell viability counter screen (AID 1159517; calls by dose curve; also: nearly all actives have a fitted effect of over 50% in size; also: potency is read from the fitted curve at half-maximal effect). Summed up: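 Luminescence readout: CellTiter-Glo, 30 min RT, same wells as the ESRE-bla reporter read. HeLa ESRE-bla, 1,500 cells/well, o/n 37 C; cpd 5 hr 37 C/5% CO2.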
Assay [5] can be described thus: qHTS assay to identify small molecule antagonists of the retinoid-related orphan receptor gamma (ROR-gamma) signaling pathway - cell viability counter screen (AID 1159520). Also: nearly all actives have a fitted effect of over 50% in size. Also: potency is read from the fitted curve at half-maximal effect. Summed up:
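Tet-on ROR gamma CHO cells (1,000/well) were plated 4 hr, given compounds in DMSO for 2 hr at 37 C, then induced with 1 uM final doxycycline for 16 hr. Viability was read as ATP by CellTiter-Glo luminescence after 30 min.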

Assay [6] is described as follows: qHTS assay to identify small molecule agonists of the AP-1 signaling pathway - cell viability counter screen (AID 1159525; calls by dose curve; also: nearly all actives have a fitted effect of over 55% in size; also: potency is read from the fitted curve at half-maximal effect). Summed up: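 ME-180 AP-1-bla, 2500 cells/well, Opti-MEM + 0.5% dialyzed FBS; overnight 37 °C; cpd 15-pt titration, 5 h 37 °C; CellTiter-Glo 30 min RT; luminescence read; normalised to TOAB and DMSO controls.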
Assay [7] is described as follows: qHTS assay to identify small molecule agonists of the RXR signaling pathway - cell viability counter screen (AID 1159529). Also: nearly all actives have a fitted effect of over 50% in size. Also: potency is read from the fitted curve at half-maximal effect. Summed up: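 Counter screen: CellTiter-Glo luminescence. Cells: RXR-alpha-UAS-bla HEK 293T. Medium: 2% charcoal-stripped FBS. Treatment: 16 h, 37 C. Reagent incubation: 30 min, RT.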
Assay [8] is described as follows: qHTS assay to identify small molecule agonists of the AP-1 signaling pathway (AID 1159526; calls by dose curve).
The target in assay [9] is Retinoic acid receptor RXR-alpha (Homo sapiens) (UniProt P19793). Put plainly: qHTS assay to identify small molecule agonists of the RXR signaling pathway (AID 1159527; calls by dose curve; also: nearly all actives have a fitted effect of over 35% in size). In a few lines:
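Compounds in DMSO were added to RXR-alpha-UAS-bla HEK 293T cells kept in 2% charcoal-stripped serum, and incubated 16 hr at 37 C with 5% CO2. Reporter signal came from a 2 hr B/G FRET substrate step.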

Assay [10] concerns the target Nuclear receptor ROR-gamma (Homo sapiens) (UniProt P51449). Put plainly: qHTS assay to identify small molecule antagonists of the retinoid-related orphan receptor gamma (ROR-gamma) signaling pathway (AID 1159521; also: nearly all actives have a fitted effect of over 50% in size; also: potency is read from the fitted curve at half-maximal effect). Summed up:
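Inducible-expression reporter assay: doxycycline (1 uM final) switched on RORγ in CHO cells bearing a ROR response element-luciferase construct, with test compounds present from 2 h beforehand. Decreased luminescence after 16 h defined antagonist activity.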

Records with an inconclusive call do not appear. Calls of active or inactive are those of the source. Unless noted, calls follow the shape of the dose curve; as a rule, active = well fitted curve in the direction sought with a large enough effect in the repeat runs; inconclusive = weak or mixed curves; inactive = no such curve, though single readings can be large; an effect the other way counts as inactive or inconclusive.

Retinoic acid receptor RXR-alpha (Homo sapiens), sequence (P19793 whole entry, looked up): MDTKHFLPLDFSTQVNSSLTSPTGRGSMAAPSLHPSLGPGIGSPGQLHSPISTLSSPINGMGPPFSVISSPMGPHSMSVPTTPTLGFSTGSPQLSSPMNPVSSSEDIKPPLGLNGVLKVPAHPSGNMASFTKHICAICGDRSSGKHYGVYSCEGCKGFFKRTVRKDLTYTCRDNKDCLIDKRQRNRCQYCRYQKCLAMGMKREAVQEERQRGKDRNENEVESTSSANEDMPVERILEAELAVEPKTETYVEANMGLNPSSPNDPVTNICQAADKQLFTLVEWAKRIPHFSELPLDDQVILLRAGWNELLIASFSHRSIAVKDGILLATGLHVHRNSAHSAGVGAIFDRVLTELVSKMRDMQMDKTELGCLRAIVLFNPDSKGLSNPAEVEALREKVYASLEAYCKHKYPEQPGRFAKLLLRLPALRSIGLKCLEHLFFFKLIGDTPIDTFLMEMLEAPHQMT

As for `CCC(=O)OCCc1ccccc1`, the Potency in assay [1] is 41.8 µM (active). Further, the Potency entry in assay [2], in assay [3], in [4], in assay [5], in assay [6] and in assay [7] was “inactive” each time.
As to `O=S(=O)(O)CCCN1CCOCC1`, the Potency result in assay [1], in [2], in [3], in assay [4], in assay [5] and in assay [6] was “inactive” throughout. For the same molecule, the Potency result in assay [8], in [9] and in [7] was “inactive” in each case.
`CC(NCCC(c1ccccc1)c1ccccc1)c1ccccc1` (stereo not drawn): the Potency in assay [1] is 23.7 µM (active); in assay [10], 29.8 µM (active). Besides, the Potency entry in assay [3], in assay [4] and in assay [6] was “inactive” in each case.
As for `C=CC(=C)CCC=C(C)C`, the Potency in assay [1] was 54.9 µM (active). The Potency entry in assay [2], in [3], in assay [4], in [5], in assay [6] and in assay [7] was “inactive” throughout.
As for `CCOC(=O)COc1ccc(C)cc1`, the Potency result in [1], in assay [2], in assay [3], in assay [5], in assay [10] and in assay [6] was “inactive” throughout. Moreover, the Potency entry in assay [8], in assay [9] and in assay [7] was “inactive” throughout.
With `C[Si](C)(C)Cl`, the Potency entry in assay [1], in [2], in assay [3], in [5], in [10] and in assay [6] was “inactive” throughout. Also, the Potency result in [8], in assay [9] and in [7] was “inactive” each time.
As to `NC(=O)C(=O)N/N=C/c1ccc([N+](=O)[O-])o1`, the Potency result in [1], in assay [2], in [3], in assay [4], in [10] and in assay [7] was “inactive” throughout.
`C=CC(=O)OCCC#N`: the Potency result in assay [1], in [2], in [3], in [4], in assay [6] and in assay [7] was “inactive” throughout.
`CCO[Si](CCCSSSSCCC[Si](OCC)(OCC)OCC)(OCC)OCC`: the Potency entry in assay [3], in [4] and in [5] was “inactive” throughout. Further, the Potency in assay [6] is 24.6 µM (active); in assay [7], 21.9 µM (active).
In the case of `Cc1c(C(=O)O)cccc1[N+](=O)[O-]`, the Potency entry in [2], in assay [3], in assay [4], in assay [5] and in assay [6] was “inactive” each time.
Turning to `CCCCCCCC/C=C\CCCCCCCC(=O)N(C)CC(=O)O`, the Potency in assay [1] was 49 µM (active); in assay [4], 54.9 µM (active); in assay [6], 30.9 µM (active). Further, the Potency result in [3] and in assay [10] was “inactive” each time.
On to `CCNc1nc(NC(C)CC)nc(OC)n1` (stereo not drawn), for which the Potency result in [2], in assay [3], in assay [4], in assay [5], in [6] and in assay [8] was “inactive” throughout. Further, the Potency entry in assay [9] and in [7] was “inactive” throughout.
As to `Cc1ccc2ccc3cccc4ccc1c2c34`, the Potency entry in assay [1], in assay [3], in assay [4], in assay [5], in [6] and in assay [8] was “inactive” in each case.
With `Cn1cnc2ncnc(N)c21`, the Potency result in [1], in assay [2], in assay [3], in assay [5], in [10] and in [6] was “inactive” in each case. Further, the Potency result in [8] and in [7] was “inactive” throughout.
`Cc1nc(Nc2ncc(C(=O)Nc3c(C)cccc3Cl)s2)cc(N2CCN(CCO)CC2)n1`: the Potency entry in assay [2], in [3], in [4], in assay [6] and in assay [7] was “inactive” each time.
`CC(C)(C)C1=CC(=O)C=C(C(C)(C)C)C1=O`: the Potency result in assay [1], in [2], in assay [3], in assay [4], in assay [5] and in [6] was “inactive” throughout. Moreover, the Potency result in [8] and in assay [7] was “inactive” throughout.
Regarding `C=C[C@](C)(O)CC[C@@H]1[C@@]2(C)CCCC(C)(C)[C@@H]2CC[C@@]1(C)O`, the Potency in [1] was 43.6 µM (active); in assay [2], 43.6 µM (active); in assay [6] it was 24.5 µM (active); in assay [7] it was 43.6 µM (active). In addition, the Potency entry in assay [3] and in assay [4] was “inactive” in each case.
Turning to `O=C(O)CC(=O)O`, the Potency result in assay [1], in [2], in assay [3], in assay [4], in assay [5] and in [8] was “inactive” throughout. The Potency entry in assay [9] and in assay [7] was “inactive” in each case.
With `O=C1OC(OC(=O)c2cccnc2Nc2cccc(C(F)(F)F)c2)c2ccccc21` (stereo not drawn), the Potency result in [1], in assay [2], in [3], in assay [4], in [5] and in assay [6] was “inactive” each time. Also, the Potency result in [7] is “inactive”.
Regarding `O[C@@H](c1cc(C(F)(F)F)nc2c(C(F)(F)F)cccc12)[C@H]1CCCCN1`, the figures for the Potency in [1], in [2] and in assay [7] were 21.1 µM (active), 19 µM (active) and 15.1 µM (active), respectively. The Potency result in assay [3] and in [6] was “inactive” throughout.
As to `C[C@]12CC[C@H]3C(=CCc4cc(O)ccc43)[C@@H]1CCC2=O`, the Potency entry in [1], in assay [3], in assay [5], in assay [10] and in assay [8] was “inactive” throughout. In assay [7], the Potency is 21.9 µM (active).
Consider `COCC(=O)O[C@]1(CCN(C)CCCc2nc3ccccc3[nH]2)CCc2cc(F)ccc2[C@@H]1C(C)C`, for which the Potency in assay [1] is 26.6 µM (active); in [2], 21.3 µM (active); in [5], 29.8 µM (active); in assay [10], 26.6 µM (active); in assay [7], 15.1 µM (active). Further, the Potency result in assay [3] and in assay [6] was “inactive” each time.
`CCN(CC)CCOc1ccc(C(O)(Cc2ccc(Cl)cc2)c2ccc(C)cc2)cc1` (stereo not drawn): the Potency is 23.9 µM (active) in assay [2], 29.8 µM (active) in assay [10] and 21.3 µM (active) in [7]. Also, the Potency result in assay [3] is “inactive”.
As to `CC(O)C#CC(C)O` (stereo not drawn), the Potency result in [3] was “inactive”. Also, the Potency was 27 µM (active) in [5], 19.1 µM (active) in [10] and 43.2 µM (active) in assay [7].
With `C[C@@H]1CC[C@H]2C(C)(C)[C@H]3C[C@@]12CC[C@@]3(C)O`, the Potency result in assay [2], in assay [3], in [10], in assay [6] and in assay [9] was “inactive” in each case.
Turning to `CCOC(=O)C1=C(C)NC(C)=C(C(=O)OCC)C1c1ccccc1/C=C/C(=O)OC(C)(C)C`, the Potency result in [1] and in [9] was “inactive” in each case. Moreover, the Potency in assay [3] is 19 µM (active); in [5], 29.8 µM (active); in assay [6], 26.8 µM (active).
Regarding `O=C(Oc1ccccc1)c1cccc(C(=O)Oc2ccccc2)c1`, the Potency result in assay [1], in assay [3], in [5], in assay [10] and in [6] was “inactive” in each case.
As for `Oc1ccc(-c2ccc(O)cc2)cc1`, the Potency entry in assay [1], in [2], in assay [3], in assay [5], in [10] and in assay [6] was “inactive” in each case. Also, the Potency result in assay [8] and in assay [7] was “inactive” each time.
For `CCc1ccc(O)c(C(C)(C)C)c1`, the Potency in assay [2] was 38.9 µM (active). Besides, the Potency entry in assay [3], in [5], in assay [10] and in assay [9] was “inactive” in each case.
